Assay results: PubChem BioAssay AID1159580 (chemical genetic matrix, 2015)
In all, about 5,500 compounds went through this assay and about 2,000 (36%) were called active. Roughly 18% stayed inconclusive and do not appear here. No stated cut-off is given here; in the data, active means normalized growth mostly below about 0.91 (no sharp cut-off); inconclusive means no clear call, values can overlap the other calls; inactive means mostly above about 0.92. This is one part of the list.

Test: chemical genetic growth profiling, strain panel (AID 1159580);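 further: tested at 20 µM; growth read once vehicle control cultures reached saturation at 30 °C; 1 = growth at the plate median or of vehicle wells; lower values mean less growth of the strain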
Conditions: S. cerevisiae deletion strains, growth OD
[1] = locus YMR307W, strain GAS1, hits give low values
[2] = locus YNL322C, strain KRE1, hits give low values

Measured: normalized growth

NC(N)=NCc1cccc(I)c1
inactive: locus YAL040C, strain CLN3, hits give low values 0.995 | locus YCL061C, strain MRC1 (second series), hits give low values 0.991 | locus YDR150W, strain NUM1, hits give low values 1.01 | locus YDR363W, strain ESC2, hits give low values 1 | locus YER002W, strain NOP16, hits give low values 1 | [1] 0.997 | locus YNL128W, strain TEP1, hits give low values 1.02 | locus YNL175C, strain NOP13, hits give low values 1.01 | locus YNL197C, strain WHI3, hits give low values 0.987 | locus YNL224C, strain SQS1, hits give low values 1.01 | [2] 0.982 | locus YOR083W, strain WHI5 (second series), hits give low values 0.99 | locus YPL055C, strain LGE1, hits give low values 1.02

C=C(C)C1Cc2c(ccc(C(=O)O)c2O)O1 (stereo not drawn)
inactive: locus YBR021W, strain FUR4, hits give low values 0.931 | locus YBR229C, strain ROT2, hits give low values 0.984 | locus YCL029C, strain bik1, hits give low values 0.979 | locus YDL035C, strain GPR1, hits give low values 1.03 | locus YDL074C, strain BRE1, hits give low values 1.02 | locus YDL101C, strain DUN1, hits give low values 1.02 | locus YDL134C, strain PPH21, hits give low values 1.03 | locus YDL192W, strain arf1, hits give low values 0.965 | locus YDR101C, strain arx1, hits give low values 0.954 | locus YDR162C, strain NBP2, hits give low values 1.03 | locus YDR318W, strain mcm21, hits give low values 0.963 | locus YDR388W, hits give low values 0.953 | locus YDR502C, strain sam2, hits give low values 0.979 | locus YEL061C, strain CIN8, hits give low values 0.991 | locus YER110C, hits give low values 0.944 | locus YER155C, strain BEM2, hits give low values 0.946 | locus YER167W, strain BCK2, hits give low values 1 | locus YGL078C, strain dbp3, hits give low values 0.932 | locus YGL086W, strain mad1, hits give low values 0.982 | locus YGL248W, strain PDE1, hits give low values 1 | locus YGR135W, strain pre9, hits give low values 0.969 | locus YGR252W, strain gcn5, hits give low values 0.871 | locus YHR030C, strain SLT2, hits give low values 0.982 | locus YHR079C, strain IRE1 (second series), hits give low values 0.948 | locus YHR094C, strain hxt1, hits give low values 0.944 | locus YHR129C, strain ARP1, hits give low values 0.993 | locus YHR200W, strain rpn10, hits give low values 0.958 | locus YIL066C, strain RNR3, hits give low values 1.03 | locus YIL073C, strain SPO22, hits give low values 1.05 | locus YIR030C, strain dcg1, hits give low values 0.957 | locus YJL095W, strain BCK1, hits give low values 1.04 | locus YJL134W, strain LCB3, hits give low values 0.979 | locus YJL168C, strain set2, hits give low values 0.946 | locus YJL187C, strain SWE1 (second series), hits give low values 1.02 | locus YJR043C, strain POL32, hits give low values 1.02 | locus YJR075W, strain HOC1, hits give low values 1.01 | locus YKL085W, strain MDH1 (second series), hits give low values 0.931 | locus YKL085W, strain MDH1, hits give low values 0.931 | locus YKL190W, strain CNB1, hits give low values 0.998 | locus YKR001C, strain vps1, hits give low values 0.901 | locus YLR039C, strain RIC1, hits give low values 1.07 | locus YLR058C, strain SHM2, hits give low values 1 | locus YLR102C, strain apc9, hits give low values 0.942 | locus YLR262C, strain YPT6, hits give low values 1.08 | locus YLR268W, strain sec22, hits give low values 0.99 | locus YLR330W, strain CHS5, hits give low values 0.976 | locus YLR342W, strain FKS1 (second series), hits give low values 0.998 | locus YLR371W, strain rom2, hits give low values 0.957 | locus YLR418C, strain cdc73, hits give low values 0.957 | locus YML016C, strain PPZ1, hits give low values 0.987 | locus YML032C, strain rad52, hits give low values 0.988 | locus YML124C, strain tub3, hits give low values 0.957 | locus YMR078C, strain ctf18, hits give low values 0.923 | locus YMR223W, strain ubp8, hits give low values 0.98 | [1] 0.972 | locus YNL067W, strain RPL9B, hits give low values 1.01 | locus YNL233W, strain BNI4, hits give low values 1.01 | locus YNL250W, strain rad50, hits give low values 0.911 | locus YNL307C, strain MCK1, hits give low values 0.95 | [2] 0.993 | locus YNR052C, strain pop2, hits give low values 0.971 | locus YOL012C, strain htz1 1.06 | locus YOL147C, strain pex11, hits give low values 0.955 | locus YOR061W, strain CKA2, hits give low values 0.995 | locus YOR069W, strain VPS5, hits give low values 0.99 | locus YOR136W, strain idh2, hits give low values 0.985 | locus YOR144C, strain elg1, hits give low values 0.948 | locus YOR184W, strain ser1, hits give low values 0.989 | locus YOR316C, strain cot1, hits give low values 0.939 | locus YPR119W, strain clb2, hits give low values 0.943 | locus YPR141C, strain kar3, hits give low values 0.918 | locus YPR163C, strain tif3, hits give low values 0.968 | locus YPR167C, strain met16, hits give low values 0.963 | strain wtn01, hits give low values 0.972
active: locus YDL185W, strain tfp1, hits give low values 0.86 | locus YIL125W, strain kgd1, hits give low values 0.91 | locus YKL009W, strain mrt4, hits give low values 0.865 | locus YKL068W, hits give low values 0.91 | locus YNL271C, strain bni1, hits give low values 0.9 | locus YNL298W, strain CLA4, hits give low values 0.795
